MITF primary: human MITF inhibition, primary screen; AlphaScreen MITF homodimerization, bead proximity signal; inhibition, % at 2.6 µM; O75030; hit rate 0.91% among 650,000; in the data active = inhibition above about 50%
TEAD-YAP inh: TEAD-YAP interaction inhibition. HEK-TIYL cells, TEAD-Gal4/YAP UAS-luciferase luminescence. inhibition, % at 9.12 µM. hit rate 1.4% among 640,000; in the data active = inhibition above about 32%
FBW7 activator: human FBW7 E3 ligase activation, primary screen. hit rate 0.13% among 650,000. AlphaScreen FBW7–phospho-cyclin E peptide binding, activator screen. AID 1259310. Q969H0. normalized activity (activation), % at 26.1 µM; in the data active = normalized activity above about 1.9%;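 also: purified mutant Fbw7 with reduced substrate affinity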
GPR151 ag: activates the human receptor GPR151; activation, % at 11.2 µM; hit rate 1% among 650,000; Q8TDV0; AID 1508602; PathHunter beta-arrestin GPR151 cells, luminescence; in the data active = activation above about 4.9%
Each line names hits and unclear results; the compound was inactive in the other large screens. Only some compounds are listed: those with a hit (about 3.4% of all), similar ones and a draw of the others.

COc1ccc(CN2CCC(C(=O)NCCc3ccccc3)CC2)cc1	none
Cc1cc(C)c2sc(NC(=O)c3ccccc3C)nc2n1	TEAD-YAP inh 61
Cc1cc(Cl)ccc1OCC(=O)Nc1ccc(-c2nc3ncccc3o2)cc1	none
CCc1ccc(/C(C)=N/N=C(N)N)cc1	TEAD-YAP inh 34.6
N/C(=N\O)c1ccc(NC(=O)c2ccccn2)cc1	TEAD-YAP inh 32.1
COc1ccc([N+](=O)[O-])cc1C1NN=C(c2ccccc2)S1 (centres undefined)	none
O=c1cc(Nc2ccc3c(c2)OCCO3)[nH]c(=O)n1-c1ccc(Cl)cc1	none
CCOC(=O)CC(=O)CSc1nc2c(sc(=S)n2-c2cccc(OC)c2)c(=O)n1-c1ccc(C(=O)OCC)cc1	none
CN(CCC#N)c1ccc(/C=C(\C#N)c2ccccn2)cc1	TEAD-YAP inh 49
CC(C)(C)n1nnnc1C(c1ccccc1)N1CCc2ccccc2C1 (centres undefined)	none
COc1cc(/C=C2/C=C(c3ccc(C)cc3)OC2=O)ccc1O	TEAD-YAP inh 64.9
O=C1NC(=S)S/C1=C\c1ccc(O)c(O)c1	MITF primary 55
CCCCN(C)C1CCN(C(=S)Nc2ccc(OC)cc2)CC1	none
CCc1ccc2cc(C#N)c(N3CCCC(O)C3)nc2c1 (centres undefined)	none
CCOC(=O)C1=C(C)N=C2SCC(=O)N2C1c1ccc(O)c(OC)c1 (centres undefined)	none
CC(=O)c1c(C)[nH]c(C(=O)CSc2nnnn2-c2cccc(C)c2)c1C	TEAD-YAP inh 33
CCOc1cc(CN2CCN(Cc3cccc(OC)c3OC)CC2)ccc1OC	none
CC1=CSC2=NC(=O)/C(=C/c3cc(C)n(-c4ccccc4F)c3C)C(=N)N12	TEAD-YAP inh 52.0
CSc1nnc2c(n1)OC(c1ccco1)N(C(=O)c1ccccc1)c1ccccc1-2 (centres undefined)	TEAD-YAP inh 52.8
CCSc1nc(N)c2c3c(sc2n1)CCCCC3	none
Cc1ccc(S(=O)(=O)n2cnc3cc(C)c(C)cc32)cc1	none
O=C(O)c1cccc(NS(=O)(=O)c2cccc(S(=O)(=O)c3ccccc3)c2)c1	none
COc1cc(Br)cc(/C=N/NC(=O)c2ccccc2)c1O	TEAD-YAP inh 71
CC(Oc1ccccc1)C(=O)Nc1cc(Cl)ccc1O (centres undefined)	none
COc1cccc(C(=O)Nc2cccc(OC(=O)c3cc(S(=O)(=O)N4CCCCC4)ccc3Cl)c2)c1	TEAD-YAP inh 47
COc1cccc(C2=CC(c3ccc(OC)cc3OC)n3nnnc3N2)c1 (centres undefined)	TEAD-YAP inh 48
CCOC(=O)CCN(Cc1ccccc1F)S(=O)(=O)c1ccc(Br)cc1	none
COc1ccc(-n2cnnc2SCC(=O)N2CCc3ccccc32)cc1	none
O=C(Nc1cc(-c2ccccc2Oc2cccc(F)c2)ccn1)C1CCOC1 (centres undefined)	TEAD-YAP inh 33.4
CCCC(=O)Nc1ccc(Nc2nc(C)cc(N3CCOCC3)n2)cc1	none
Nc1ccc(C(=O)Nc2nc3ccc(C(=O)N4CCOCC4)cc3s2)cc1	none
COc1ccc(Cc2cnc(NC(=O)/C=C/c3ccccc3)s2)cc1	TEAD-YAP inh 56
CCCNS(=O)(=O)c1ccc(CN2C(=O)c3cccnc3C2=O)cc1	none
COc1ccc(/C=C2\SC(c3ccc(C)cc3)=NC2=O)cc1Br	none
CCN(C(=O)c1coc(=O)c2ccccc12)c1ccccc1F	TEAD-YAP inh 35
Cc1nc2sc(-c3ccccc3)cc2c2nnc(-c3ccccc3)n12	TEAD-YAP inh 91
CC(C)(C)c1ccc(C(=O)N2CCN(c3ncnc4c3nnn4-c3ccccc3)CC2)cc1	none
COc1ccc(/C=C/C(=O)N2c3ccccc3C(C)(c3ccc(C)cc3)CC2(C)C)cc1 (centres undefined)	none
COc1ccc(C(=O)Nc2noc3ccccc23)cc1	TEAD-YAP inh 86
O=c1c(-c2ccc(Cl)cc2)c(N2CCN(c3ccccc3)CC2)c1=O	TEAD-YAP inh 60
O=C(Cn1cnc2sc3c(c2c1=O)CCCC3)N1CCN(Cc2ccc3c(c2)OCO3)CC1	none
Cc1ccccc1CNC(=O)C(C)SCc1ccccc1 (centres undefined)	none
CSC1=C(C#N)C(c2ccccc2Cl)C(C(=O)Nc2ccccc2C)=C(C)N1 (centres undefined)	FBW7 activator 2.0
CN(C)c1ccc(/C=N/Nc2cccc3cccnc23)cc1	TEAD-YAP inh 37
CC(=O)c1ccc(OCCCC(=O)NNC(=O)c2ccccc2)cc1	none
